Most compounds without a hit are left out; they make up all but 13% or so of the library.
WT yeast gro inh = growth inhibition of WT strain, primary screen, mitochondrial fusion inhibitor project, WT and mutant strains, chemical genetic. inhibition, % at 10 µM. mitochondrial fusion phenotypic screen. hit rate 2.1% among 190,000; in the data active = inhibition above about 58%; tested in S. cerevisiae
Lmaj promast = Leishmania major promastigote growth inhibition, primary screen; inhibition, % at 10 µM; hit rate 9% among 200,000; Leishmania major promastigotes, resazurin fluorescence viability; in the data active = inhibition above about 50%;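 also: promastigotes grown with compound for 44 hours at 28 °C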
RAM network inh = inhibitors of the yeast RAM network, primary screen, dse1pr::URA3 reporter, 5-FOA selection | S. cerevisiae dse1pr::URA3 reporter, 5-FOA growth OD615, 2 d; analog-sensitive cbk1-as2 kinase mutant strain | inhibition, % at 50 µM | hit rate 1.8% among 190,000;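 active = inhibition above a set limit, 3 SD over mean compound inhibition, cut at about 8.4% in these data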;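 also: inhibition rescues growth on 5-FOA so higher OD means more RAM inhibition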
CHOP inhibitor = inhibitors of CHOP promoter induction, primary screen, cell-based, unfolded protein response, luciferase reporter; inhibition, % at 10 µM; AID 2732, 2010; CHO-K1 CHOP-promoter luciferase, tunicamycin-induced, 15-18 h; hit rate 3.8% among 220,000;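 active = compounds that reduced the stress-induced luciferase reporter signal by more than about 70% of percent inhibition, limit read from the data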
Hits are given with their value; . = inactive; / = no result shown.

SMILES	WT yeast gro inh	Lmaj promast	RAM network inh	CHOP inhibitor
CCOc1cc(/C=N/N=C(\N)c2nonc2N)cc(Br)c1OCc1cccc2ccccc12	.	.	.	95
CCn1c(SCC(=O)c2ccc(NC(C)=O)c(OC)c2)nnc1-c1ccc(NS(C)(=O)=O)cc1	.	64	.	.
CCc1c(C#N)c(SCCC(=O)Nc2ccc(C)cc2)nc2c1C(=O)CC(C)(C)C2	/	.	.	85
O=C(NN=C1C2CC3CC(C2)CC1C3)c1ccccc1O	/	/	/	.
N#Cc1nc(COc2ccc(Cl)cc2)oc1N1CCCCCC1	.	.	.	71
Cc1cc(C(=O)OC(C(=O)Nc2cccc(C(F)(F)F)c2)c2ccccc2)c(C)o1 (stereo unspecified)	.	.	.	83
O=C(Nc1ccccc1-c1ccccc1)NC1CC2CCCC(C1)N2Cc1ccc(F)cc1 (stereo unspecified)	.	69.2	.	.
C(=N\Nc1nc(N2CCCCCC2)nc(N2CCCCCC2)n1)/c1ccccc1	68	61	.	.
CN(c1ncc(C(F)(F)F)cc1Cl)N1C(=O)c2cccc([N+](=O)[O-])c2C1=O	.	.	.	.
Cc1ccsc1/C=N/NC(=O)C1CC(=O)N(c2ccccc2)C1 (stereo unspecified)	.	.	.	.
Cn1ccnc1C1CCCCN1C(=O)c1cc(COc2ccc(F)cc2F)on1 (stereo unspecified)	/	/	/	.
CCN1C(=O)/C(=C/c2nc3ccccc3c(=O)[nH]2)c2ccccc21	.	99	.	.
Cc1ccc(S(=O)(=O)NCC(=O)OC(C)C(=O)Nc2ncc(Cl)cc2Cl)cc1 (stereo unspecified)	.	.	.	.
C=CCNCC(=O)N1N=C(c2ccc3ccccc3c2)CC1c1ccc(OC)cc1 (stereo unspecified)	.	.	.	.
COc1ccc(-c2nn(-c3ccccc3)cc2CNCc2cccnc2)c(F)c1	.	.	.	.
CC1CC(C)CN(C2CCN(Cc3cccnc3)CC2)C1 (stereo unspecified)	63	.	.	.
CCCN1Cc2cccc(C(=O)Nc3ccc4c(c3)OCO4)c2C1=O	.	.	.	.
Cc1ccc(NNC(=O)c2ccno2)c(C)c1	/	/	/	.
O=C(COC(=O)CC12CC3CC(CC(C3)C1)C2)Nc1ncc(Cl)cc1Cl	.	.	.	77
Cc1ccccc1NC(=O)CCN1CCN(C/C=C/c2ccccc2)CC1	.	88	.	.
CCCCc1c(C)c2cc(C)ccc2[nH]c1=O	.	.	.	79
O=C(C[n+]1cc2ccccc2c2ccccc21)c1ccccc1	.	99	.	.
Cc1ccc(/C=C/C(=O)c2c(C)cc(C)[nH]c2=O)cc1	.	61	.	.
CC1CCCCC1NC(=O)CCCn1c(=S)[nH]c2ccccc2c1=O (stereo unspecified)	.	.	.	.
COc1ccc(Sc2ccc(/C=C3\C(=O)NN(c4ccccc4)C3=O)o2)cc1	.	56	.	.
SMILES	WT yeast gro inh	Lmaj promast	RAM network inh	CHOP inhibitor
COc1cc(NS(=O)(=O)c2ccc(NC(C)=O)cc2)ncn1	.	.	.	.
CCCC(=O)Nc1cc(OC)c(C(=O)OC)cc1Cl	.	.	.	.
O=C(NC1CCN(C(=O)N2c3ccccc3Sc3ccccc32)CC1)c1ccccc1Cl	.	95	.	.
CCn1c(=O)c(C(=O)NCc2ccc(OC)cc2)c(O)c2ccccc21	.	.	.	.
Cc1cccc(-n2c(=O)c3c(n4cnnc24)-c2ccccc2CC32CCCCC2)c1	74	.	.	.
O=C(CNS(=O)(=O)c1ccc(F)cc1)Nc1ccc(C(F)(F)F)cc1	.	.	.	.
Cc1cccn2c(/C=N/OCc3cccc(F)c3)c(-c3ccc(Cl)cc3)nc12	.	56	9.3	.
Nc1ccc(C23CC4CC(CC(CO)(C4)C2)C3)cc1	.	.	.	.
CCN1CCN(C(c2ccccc2OC)c2nnnn2C2CCCCC2)CC1 (stereo unspecified)	.	.	.	.
Cc1ccc(NC(=O)CN2CCCCCC2)cc1[N+](=O)[O-]	.	.	.	.
CN(C)c1nc(N)nc(CSc2nc3cc(Cl)ccc3o2)n1	.	.	.	77
Cc1cccc(-c2ncc(CN3CCCC(CO)(Cc4cccc(Cl)c4)C3)cn2)c1 (stereo unspecified)	62.6	.	.	.
Cc1ccc(OCC(=O)NC2CC(C)(C)NC(C)(C)C2)cc1C	.	.	.	.
NC(=O)c1cccnc1Oc1cccc(Cl)c1	.	.	.	.
Cn1cccc1/C=N/n1c(-c2ccc(Cl)cc2Cl)n[nH]c1=S	71	.	.	.
CCCNS(=O)(=O)c1ccc(Oc2ncc(C(F)(F)F)cc2Cl)cc1	.	.	.	74.3
Cc1c(C(=O)Nc2cccc(Cl)c2)oc2ccc(S(=O)(=O)N3CCC4(CC3)OCCO4)cc12	.	52	.	.
COc1cc(OC)cc(C(=O)N[C@H](C(=O)Nc2nc3c(s2)CCCC3)C(C)C)c1	.	90	.	.
CC(C)Cn1c(=O)c(C(=O)N/N=C/c2cccc(F)c2)c(O)c2ccccc21	.	70	.	82
Cc1nn(C)cc1/C=N/NC(=O)Cn1nccc1C	.	.	.	.
COc1ccc(CNCCc2ccc(Cl)cc2)cc1OCc1ccccc1	82.0	96.2	.	.
O=C(COc1ccc(S(=O)(=O)NC2CCCCC2)cc1)N1CCN(c2ccc(F)cc2)CC1	.	.	.	.
CCOC(=O)C(NC(C)=O)C(=O)Nc1ccc(C)cc1C (stereo unspecified)	.	.	.	.
C=CCn1c(C)csc1=Nc1ccccc1C	.	.	.	.
CCOC(=O)c1ccc(Oc2nc(OC)cc(OC)n2)cc1	.	.	.	.
SMILES	WT yeast gro inh	Lmaj promast	RAM network inh	CHOP inhibitor
CC(C)(C)OC(=O)N1CCCN(C(=O)Nc2ccc(C(F)(F)F)cc2)CC1	/	/	/	.
CCOC(=O)CN1C(=O)C(O)(CC(=O)c2cccc(OC)c2)c2ccccc21 (stereo unspecified)	.	.	.	.
CCOc1ccc(C2C(C#N)=C(N)N(c3sc4c(c3C#N)CCCC4)C3=C2C(=O)CCC3)cc1 (stereo unspecified)	.	57	.	.
O=C(Nc1cccc(C(F)(F)F)c1)Nc1ccc(N2CCCC2)c(S(=O)(=O)Nc2ccccc2Cl)c1	.	100	.	76
Cc1ccc(C(=O)NCC#N)cc1	.	.	.	.
COc1ccc(N2CCN(C(c3nnnn3C3CCCC3)C(C)C)CC2)cc1 (stereo unspecified)	.	.	.	.
COc1ccc(S(=O)(=O)Nc2ccccc2OC)cc1NC(=O)CC1CC2CCC1C2 (stereo unspecified)	.	100.3	.	.
CCCN(CCC)C(=S)NC(=O)c1ccc(-c2ccccc2)cc1	67.5	.	.	.
Cc1ccc(-n2c(C)cc(-c3csc(N)n3)c2C)cc1	.	67	.	.
Cc1ccc(S(=O)(=O)N(C)Cc2nc(-c3ccc(Br)cc3)no2)cc1	.	.	.	83
O=[N+]([O-])c1ccccc1-c1ccc(/C=N/n2cnnc2)o1	.	.	.	.
Clc1ccccc1OCCn1cnc2ccccc21	.	.	.	.
CCOC(=O)c1cnc2ccc(OCC)cc2c1NCc1cccnc1	.	65	.	.
CC(=O)Nc1ccc(S(=O)(=O)N2CCN(Cc3cccs3)CC2)cc1	.	.	.	.
COc1cccc(/C=N/NC(N)=S)c1OCc1ccccc1Cl	.	.	8.8	.
C=C(C)C1CCC2(C(=O)O)CCC3(C)C(CCC4C5(C)C(C=O)C(O)C(C)(C)C5CCC43C)C12 (stereo unspecified)	/	/	/	85
CC(=O)c1ccc(NS(=O)(=O)c2cccc(C)c2)cc1	.	.	.	.
O=C(Cc1ccccc1)N1CCC(c2nc(-c3ccc(F)cc3)no2)CC1	.	.	.	.
CCOC(=O)c1cc(-c2ccccc2)sc1NC(=O)C(C)C	.	.	.	.
O=C(COC(=O)c1ccc(OC(F)F)cc1)NCCCN1CCCC1=O	/	/	/	.
